Test results published in PubChem BioAssay (Tox21).
Several values for one entry are separate records, joined by “and”; a condition that tells them apart may be missing. Identical values can stand only once. Inconclusive results are not listed. Activity calls are given as the source filed them. Calls follow the shape of the dose curve; as a rule, active = well fitted activation curve with a large enough effect in the signal ratio in the repeat runs (not every such curve was filed as active); inconclusive = weak or mixed curves; inactive = flat fitted curve, though single readings scatter; the % refers to the signal ratio.

Test: qHTS assay to identify small molecule agonists of H2AX (AID 1224845)
Conditions: CHO-K1 phospho-H2AX Ser139 HTRF, 3 h; series mostly up to 154 µM; activation (H2AX phosphorylation): at the top concentration
Text: National Center for Advancing Translational Sciences [NCATS]
NIH Chemical Genomics Center [NCGC]
U.S. Environmental Protection Agency [EPA]
National Institutes of Environmental Health Sciences [NIEHS]
National Toxicology Program [NTP]
U.S. Food and Drug Administration [FDA]
HTRF phospho-H2AX (Ser139) assay (Cisbio Bioassays, US) enables the quantitative detection of the histone variant H2AX when phosphorylated on serine 139. When double-stranded DNA breaks, either by ionizing radiation or endogenous physiological processes, H2AX becomes phosphorylated at Ser139. This phospho-Ser139 serves as a sensitive biomarker for the detection of such breaks, localizing the site of DNA repair. So, HTRF phospho-H2AX Ser139 is a pertinent assay to study genome stability, the cell cycle, DNA repair, and it serves as a biomarker for cancer, and to understand aging. Wild type CHO-K1 cells were used to identify the inducers of Phospho-H2AX Ser 139 from the Tox21 10K compound collections.
Tox21 Assay Protocol Summary:
The CHO-K1 cells suspended in culture medium containing 10% FBS were dispensed at 1000 cells/ 3 ul/well in 1536-well white wall/solid bottom plates (Greiner Bio-One North America, NC) using a Multidrop Combi (Thermo Fisher Scientific Inc., Waltham, MA). After the assay plates were incubated at 37C overnight, 23 nl of compounds at 15 concentrations (from 5-48 columns) or positive control (from 1 to 4 columns) were transferred to the assay plates using a Pintool station (Wako, San Diego, CA) into each well resulting in a final DMSO concentration of 0.76%. After 3hr incubation at 37C, 1 uL/well Supplemented Lysis buffer (diluted 100 fold blocking reagent in lysis buffer) (HTRF Phospho-H2A.X (S139) Assay kit from Cisbio US Inc., Bedford, MA) was added using a Flying Reagent Dispenser (FRD) (Aurora Discovery, CA). After 10sec spin at 1000 rpm in a plate centrifuge, the assay plates were incubated at room temperature for 30 min. Then followed by the addition of 1 uL/well detection buffer (containing a mixture of two antibodies, one labeled with cryptate, Anti pH2AX (S139)-K and another labeled with d2, Anti H2AX-d2) using FRD. After incubation at room temperature for 24 hr, the time resolved fluorescence at excitation 320 nm and emissions at 665 nm and 620 nm was measured using an Envision plate reader (PerkinElmer, Waltham, MA).
% is scaled to controls: 0 for no effect and ±100 for the full control effect; potency is read from the fitted curve at half-maximal effect.

Q: Which “activation (H2AX phosphorylation)” value does the source give for `OC(Cc1ccccc1Cl)(Cn1[nH]cnc1=S)C1(Cl)CC1` (stereo not given) here?
A: 1.06% (inactive)

Q: For `C=CCOC(=O)c1ccccc1C(=O)OCC=C`, which “activation (H2AX phosphorylation)” value is on record?
A: -2.46% (inactive)

Q: Which “activation (H2AX phosphorylation)” value does the source give for `Cc1ccc(N(SC(F)(Cl)Cl)S(=O)(=O)N(C)C)cc1` here?
A: -5.32% (inactive)

Q: Which Potency does the source give for `ClC(Cl)(Cl)c1ccc(C(Cl)(Cl)Cl)cc1` here?
A: 112 µM (active)

Q: For `CCCCCCCCCc1ccc(OCCOCCO)cc1`, which “activation (H2AX phosphorylation)” value is on record?
A: 0.459% [at 70.9 µM] (inactive)

Q: For `O=C(Nc1ccccc1-c1ccc(Cl)cc1)c1cccnc1Cl`, which “activation (H2AX phosphorylation)” value is on record?
A: -0.433% (inactive)

Q: With `Brc1c2ccccc2c(Br)c2ccccc12` as the compound, how does the activation (H2AX phosphorylation) read?
A: -2.5% [at 14 µM] (inactive)

Q: With `CCC(C)=O` as the compound, how does the “activation (H2AX phosphorylation)” value read?
A: 2.38% (inactive)

Q: With `C[C@@]12C(=O)OC(=O)[C@]1(C)C1CCC2O1` as the compound, how does the Potency read?
A: 22 µM (active)

Q: With `Nc1ccc(Cl)cc1[N+](=O)[O-]` as the compound, how does the “activation (H2AX phosphorylation)” value read?
A: 0.266% (inactive)

Q: Which “activation (H2AX phosphorylation)” value does the source give for `N#Cc1cc([N+](=O)[O-])ccc1N` here?
A: -2.16% (inactive)

Q: For `Clc1nc(Cl)c(Cl)c(Cl)c1Cl`, which “activation (H2AX phosphorylation)” value is on record?
A: 1.33% (inactive)

Q: With `Cc1ccc2nc3sc(=O)sc3nc2c1` as the compound, how does the activation (H2AX phosphorylation) read?
A: -0.108% [at 31.6 µM] (inactive)

Q: For `C=CC(=O)OCCCCCCCC(C)C`, which “activation (H2AX phosphorylation)” value is on record?
A: -1.99% (inactive)

Q: Which “activation (H2AX phosphorylation)” value does the source give for `O=C(c1ccccc1)C(Cl)Cl` here?
A: 8.36% (inactive)

Q: With `O=C1OC(=O)c2c(Br)c(Br)c(Br)c(Br)c21` as the compound, how does the “activation (H2AX phosphorylation)” value read?
A: 2.68% (inactive)

Q: For `Brc1ccc(Br)c(Br)c1`, which “activation (H2AX phosphorylation)” value is on record?
A: -2.53% (inactive)

Q: With `CCOC(=O)C(O)(c1ccc(Cl)cc1)c1ccc(Cl)cc1` as the compound, how does the Potency read?
A: 90.7 µM (active) and 89.8 µM (active)

Q: Which “activation (H2AX phosphorylation)” value does the source give for `CCCCC(CC)COC(=O)c1ccc(C(=O)OCC(CC)CCCC)cc1` (stereo not given) here?
A: -0.755% (inactive)

Q: For `Nc1ccc([N+](=O)[O-])cc1`, which “activation (H2AX phosphorylation)” value is on record?
A: -2.46% (inactive)

Q: With `CCN(CC)C(=O)Cl` as the compound, how does the “activation (H2AX phosphorylation)” value read?
A: -1.56% (inactive)

Q: For `Oc1c(I)cc(I)cc1I`, which “activation (H2AX phosphorylation)” value is on record?
A: 10.1% (inactive)

Q: For `CCc1cccc(CC)c1N`, which “activation (H2AX phosphorylation)” value is on record?
A: 0.517% (inactive)

Q: Which “activation (H2AX phosphorylation)” value does the source give for `CCc1cccc(C)c1N` here?
A: -2.78% (inactive)

Q: For `Cc1cccc(C)c1[N+](=O)[O-]`, which “activation (H2AX phosphorylation)” value is on record?
A: 2.24% (inactive)

Q: Which “activation (H2AX phosphorylation)” value does the source give for `Cc1cc([N+](=O)[O-])ccc1N` here?
A: -0.569% (inactive)

Q: For `COc1ccccc1[N+](=O)[O-]`, which “activation (H2AX phosphorylation)” value is on record?
A: -0.324% (inactive)

Q: Which “activation (H2AX phosphorylation)” value does the source give for `Cc1cc(C(C)(C)c2ccc(O)c(C)c2)ccc1O` here?
A: -1.69% (inactive)

Q: Which Potency does the source give for `CN1CSC(=S)N(C)C1` here?
A: 4.48 µM (active)

Q: For `Cc1ccc([N+](=O)[O-])cc1N`, which “activation (H2AX phosphorylation)” value is on record?
A: -1.88% (inactive)

Q: For `C[C@]12CC[C@@H](O)C[C@@H]1CC[C@@H]1[C@@H]2CC[C@]2(C)C(=O)CC[C@@H]12`, which “activation (H2AX phosphorylation)” value is on record?
A: 6.06% (inactive)

Q: With `O=P(OC(CCl)CCl)(OC(CCl)CCl)OC(CCl)CCl` as the compound, how does the “activation (H2AX phosphorylation)” value read?
A: -1.53% (inactive)

Q: With `OCC(c1ccc(Cl)cc1)c1ccc(Cl)cc1` as the compound, how does the “activation (H2AX phosphorylation)” value read?
A: -1.54% (inactive)

Q: With `CNc1ccccc1` as the compound, how does the “activation (H2AX phosphorylation)” value read?
A: -3.21% (inactive)

Q: For `CCCCCCCC#N`, which “activation (H2AX phosphorylation)” value is on record?
A: 2.17% (inactive)

Q: With `O=C1C(I)=CC(=C(c2cc(I)c(O)c(I)c2)c2ccccc2C(=O)O)C=C1I` as the compound, how does the “activation (H2AX phosphorylation)” value read?
A: 0.215% [at 70.9 µM] (inactive)

Q: Which “activation (H2AX phosphorylation)” value does the source give for `OCC(CBr)(CBr)CBr` here?
A: -0.868% (inactive)

Q: For `Nc1ccc(Cl)cc1Cl`, which “activation (H2AX phosphorylation)” value is on record?
A: -0.327% (inactive)

Q: For `CNC(=O)Oc1cc(C)c(SC)c(C)c1`, which Potency is on record?
A: 63.5 µM (active)

Q: Which Potency does the source give for `CC(C)(C)c1cc(C(C)(C)C)c(O)c(C(C)(C)C)c1` here?
A: 101 µM (active)
